Assay results taken from the supplement of paper PMC3545927.
The list shows a part of the results. How many sequences the whole screen found active is unknown.

Target: furin, P09958
Test: furin cleavage Z-score vs untreated control; higher = more cleavage, active = 3.5 or more, inactive = 1 or less, 8 variable residues between constant flanks
Procedure, shortened: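 Reactions of 0.01 ml ran for 7.5, 15 or 30 min in 50 mM HEPES pH 7.5 with CaCl2 and NaCl, at 1:10 enzyme:substrate. In them, purified furin acted on bead-held 8-mer peptides fused to a cDNA oligonucleotide. The cleavage Z-score was obtained by lowess-adjusting log sequencing counts of released DNA against furin-free reactions and scaling by median absolute deviation.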

Sequence of furin, P09958 (P09958 whole entry): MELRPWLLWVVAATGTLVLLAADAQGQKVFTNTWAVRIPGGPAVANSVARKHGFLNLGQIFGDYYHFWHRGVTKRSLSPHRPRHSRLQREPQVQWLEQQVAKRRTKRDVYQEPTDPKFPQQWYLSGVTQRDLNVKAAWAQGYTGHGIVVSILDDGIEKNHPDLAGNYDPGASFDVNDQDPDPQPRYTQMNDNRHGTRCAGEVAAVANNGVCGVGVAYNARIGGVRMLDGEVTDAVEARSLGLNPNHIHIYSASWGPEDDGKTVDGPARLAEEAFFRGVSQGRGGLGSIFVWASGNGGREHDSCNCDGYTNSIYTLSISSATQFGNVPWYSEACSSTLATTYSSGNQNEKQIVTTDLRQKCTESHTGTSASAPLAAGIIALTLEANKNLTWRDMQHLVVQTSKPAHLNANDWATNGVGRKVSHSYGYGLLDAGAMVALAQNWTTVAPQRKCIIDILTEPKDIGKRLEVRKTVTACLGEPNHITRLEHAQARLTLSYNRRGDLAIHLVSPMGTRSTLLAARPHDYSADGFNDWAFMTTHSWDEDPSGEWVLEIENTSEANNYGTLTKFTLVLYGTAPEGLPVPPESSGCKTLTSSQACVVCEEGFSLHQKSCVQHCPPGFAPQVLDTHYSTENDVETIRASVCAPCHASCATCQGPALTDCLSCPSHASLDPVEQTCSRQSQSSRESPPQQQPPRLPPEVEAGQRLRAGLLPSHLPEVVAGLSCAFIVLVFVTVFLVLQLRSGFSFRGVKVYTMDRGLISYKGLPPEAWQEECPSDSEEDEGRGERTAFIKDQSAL

Sequence | furin cleavage Z-score (7.5 min) | furin cleavage Z-score (15 min) | furin cleavage Z-score (30 min)
CAQSPRSFQKAGNASASA [TR4] | -0.296 (inactive) | -2.07 (inactive) | -0.29 (inactive)
CALMGYIPLVAGNASASA [HC227] | 0.341 (inactive) | 2.34 | -0.327 (inactive)
CAMEICSQHLAGNASASA [HC1704] | 0.947 (inactive) | 2.02 | 0.46 (inactive)
CARAERAARFAGNASASA [FS-185] | 0.624 (inactive) | 2.79 | 2.55
CARRHRRPRRAGNASASA [FS-1074] | 5.28 (active) | 6.77 (active) | 6.21 (active)
CARRHRTYRWAGNASASA [FS-864] | 7.43 (active) | 9.85 (active) | 11.3 (active)
CARAERRPRRAGNASASA [FS-1059] | 8.38 (active) | 9.79 (active) | 8.17 (active)
CARRHRKKKRAGNASASA [FS-918] | 0.00638 (inactive) | 0.147 (inactive) | 0.539 (inactive)
CAKEVKAAASAGNASASA [HC1405] | 0.037 (inactive) | -0.691 (inactive) | 0.852 (inactive)
CAKYLFNWAVAGNASASA [HC1632] | -0.0484 (inactive) | 0.619 (inactive) | 0.965 (inactive)
CASSECTTPCAGNASASA [HC1143] | -0.401 (inactive) | 1.52 | 0.461 (inactive)
CATVCCSMSYAGNASASA [HC1998] | 0.937 (inactive) | 0.131 (inactive) | 0.837 (inactive)
CAGAGLAGAAAGNASASA [HC1076] | -0.496 (inactive) | -0.493 (inactive) | -0.847 (inactive)
CAHHSPLKRSAGNASASA [FS-30] | -0.21 (inactive) | 0.983 (inactive) | 1.29
CATIKRLKRSAGNASASA [FS-97] | 11.2 (active) | 11.4 (active) | 9.36 (active)
CATIKRSVISAGNASASA [FS-2853] | 0.545 (inactive) | 0.855 (inactive) | -1.24 (inactive)
CAAVARLKRSAGNASASA [FS-218] | 12.9 (active) | 11 (active) | 9 (active)
CAEDPCHRPSAGNASASA [HC2331] | -1.74 (inactive) | -0.655 (inactive) | 0.261 (inactive)
CAGAVQWMNRAGNASASA [HC1116] | 0.142 (inactive) | 1.71 | -0.148 (inactive)
CAHQRRKYRSAGNASASA [FS-796] | 4.89 (active) | 5.12 (active) | 6.05 (active)
CAKLNRRSRKAGNASASA [FS-810] | 4.08 (active) | 6.18 (active) | 5.19 (active)
CAKLNRKYRSAGNASASA [FS-1132] | 9.69 (active) | 8.1 (active) | 6.59 (active)
CAEAIYQCCDAGNASASA [HC1489] | 1.16 | 0.588 (inactive) | 0.702 (inactive)
CATIFKIRMYAGNASASA [HC473] | -0.151 (inactive) | 0.348 (inactive) | -1.46 (inactive)
CAGKFRYRRVAGNASASA [FS-242] | 9.76 (active) | 11.9 (active) | 8.82 (active)
CASLCRYRRVAGNASASA [FS-1657] | 7.05 (active) | 6.79 (active) | 8.55 (active)
CASLMAFTAAAGNASASA [HC1055] | -0.632 (inactive) | -0.242 (inactive) | -1.13 (inactive)
CAAAASKVKAAGNASASA [HC1407] | 0.991 (inactive) | -0.764 (inactive) | -0.995 (inactive)
